High-throughput results (PubChem)
The list is not random: actives were taken first. Their share in the collection is about 2.4%.
D2 PAM-1 – positive allosteric modulators of human D2 dopamine receptor; DiscoveRx D2 beta-arrestin cells, luminescence, 90 min; 100% = 57 uM dopamine signal; potentiation, % (concentration not given with the values); P14416; 360,000 tested, 0.23% active; in the data active means potentiation above about 50%
Target sequence (P14416 whole entry, looked up): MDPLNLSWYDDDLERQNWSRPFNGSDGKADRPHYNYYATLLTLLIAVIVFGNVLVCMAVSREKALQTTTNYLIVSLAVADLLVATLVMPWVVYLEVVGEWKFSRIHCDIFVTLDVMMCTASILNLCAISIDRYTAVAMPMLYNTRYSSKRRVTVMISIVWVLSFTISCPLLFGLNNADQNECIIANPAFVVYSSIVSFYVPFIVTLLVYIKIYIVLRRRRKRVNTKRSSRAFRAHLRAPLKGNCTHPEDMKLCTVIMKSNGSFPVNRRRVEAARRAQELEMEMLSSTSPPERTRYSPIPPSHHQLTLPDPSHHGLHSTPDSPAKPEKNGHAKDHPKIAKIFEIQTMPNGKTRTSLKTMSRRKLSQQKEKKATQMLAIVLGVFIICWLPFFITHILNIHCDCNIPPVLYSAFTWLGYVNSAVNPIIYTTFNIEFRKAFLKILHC
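PathHunter beta-arrestin assay in DiscoveRx D2 cells. Compounds were added with an EC20 of dopamine (50 nM final) for 90 min at 37 deg C. Luminescence was read 1 h after detection reagent, with 57 uM dopamine as the EC100 control.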
D2 ag-1 – D2 dopamine receptor (human) agonism | P14416 | AID 485358 | 340,000 tested, 0.53% active | HEK293 T-REx D2 cells, calcium flux agonist mode | activation, % at 2 µM;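 active means activation over 3 SD above normal in the single-dose calcium agonist read, cut at about 30% in these data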
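Agonism scored from kinetic calcium signal (1 read/sec, 180 s) following compound pin transfer, after a 10 s baseline. Cells: HEK293 Trex line expressing inducible D2 receptor coupled to calcium, dye-loaded after overnight culture at 30 C.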
D2 antag – D2 dopamine receptor (human) antagonism; P14416; HEK293 TREx D2 cells, calcium flux, dopamine EC80; inhibition, % at 10 µM; 340,000 tested, 2% active; in the data active means inhibition above about 30%; inactive means below that, where a call was filed
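Antagonism is scored as inhibition of an EC80 dopamine-evoked calcium signal in a force-coupled, tetracycline-inducible HEK293 T-REx D2 line, with compound present 180 s before agonist.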
D2 PAM-2 – positive allosteric modulators of human D2 dopamine receptor; P14416; HEK293 T-REx D2, calcium flux, EC20 dopamine potentiation; potentiation, % at 10 µM; 340,000 tested, 0.34% active; AID 485347;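 active means potentiation over 3 SD above the plate norm, cut at about 30% in these data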
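Tetracycline-induced Hek293 Trex D2 cells, force-coupled to calcium, loaded with no-wash calcium dye. Compound added with 180 s kinetic read for agonism, then EC20 dopamine and a further 180 s read for potentiation.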
D2 ag-2 – activates the human D2 dopamine receptor; 360,000 tested, 0.084% active; activation, % (concentration not given with the values); DiscoveRx PathHunter D2 beta-arrestin, luminescence, 90 min; 100% = 57 uM dopamine signal; in the data active means activation above about 40%
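Agonist mode: compounds alone added to overnight-plated D2 PathHunter cells for 90 min at 37 C, with 57 uM final dopamine (EC100) defining full response. Beta-arrestin recruitment detected by chemiluminescent reagent, read after 1 h at ambient temperature.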
Numbers stand for hits; . = inactive; ? = inconclusive; / = not tested or not shown; ! = a repeat was not active.

SMILES	D2 PAM-1	D2 ag-1	D2 antag	D2 PAM-2	D2 ag-2
O=C(O)/C=C/C(=O)NCc1ccccc1	.	.	.	.	.
Cc1ccc(C(=O)NNC(=O)c2csc(N3CCOCC3)n2)o1	.	.	.	.	.
Cc1ccc(-n2c(SCC(N)=O)nc3c([nH]c4ccccc43)c2=O)cc1	.	.	.	32!	.
CCc1ccc(C2CC(c3ccccc3)n3ncnc3N2)cc1 (stereo unspecified)	.	.	42	.	.
COc1ccc(C(C(=O)NC(C)(C)C)N(CCc2ccc(OC)c(OC)c2)C(=O)CCC(=O)Nc2cc(C)on2)cc1 (stereo unspecified)	.	.	34.5	/	.
CCCNC(=O)C(CC)NC(=O)c1ccc(C#N)cc1 (stereo unspecified)	.	.	.	.	.
CC(=O)c1ccc(NC(=O)c2cc(C)nc3c2c(C)nn3-c2ccc(C)cc2)cc1	/	.	/	.	/
COc1ccc(-n2cc(-c3ccccc3)c3c(N4CCOCC4)ncnc32)cc1	62	.	.	.	?
CC[N+](C)(C)CC/C=C1/c2ccccc2Sc2ccc(Cl)cc21	.	.	.	.	.
O=[N+]([O-])c1ccc(C=CC=Cc2ccccc2)cc1	.	/	/	/	.
Cc1ccc(NC(=O)Cn2cc(S(=O)(=O)Cc3ccc(F)cc3)c3ccccc32)cc1Cl	/	.	/	.	/
OC(CCN1CCCCC1)(c1ccccc1)C1CCCCC1 (stereo unspecified)	.	.	46	.	.
COc1ccc(NC(=O)Cc2cccs2)cc1S(=O)(=O)N1CCCCC1	.	/	/	/	.
NC(=O)c1ccc(NC(=O)CSc2nnc(C3CC3)n2C2CC2)cc1	.	/	/	/	.
CCCC(=O)Nc1ccc2oc(-c3cncc(Br)c3)nc2c1	.	.	39	.	.
Cc1ccc(SCC(=O)Nc2cccc(S(=O)(=O)N3CCOCC3)c2)cc1C	.	.	34.9	.	.
O=C(CCC(=O)N1CCOc2ccc(Cl)cc21)NCCCN1CCN(Cc2ccccc2)CC1	.	.	41	.	.
COc1ccc(C(=O)NCCNC(C)=O)cc1S(=O)(=O)NCc1ccc(Cl)cc1	.	.	.	.	.
CCOc1ccccc1NC(=O)C(=O)c1cc(C)n(-c2cccc(C)c2C)c1C	/	.	/	/	/
Cc1cc(C)cc(NC(=O)CSc2nccn2C2CCCC2)c1	/	.	/	.	/
O=C(c1ccc([N+](=O)[O-])cc1)N1CCC(n2nnc3cc(F)ccc32)CC1	.	.	.	33	.
Cc1ccc(NC(=O)C(=O)NCCCN2CCOCC2)cc1C	/	.	/	.	/
CC(=O)c1cccc(OCC(O)CNCC2CCCCC2)c1 (stereo unspecified)	.	.	.	.	.
O=c1nc2ccccc2c2n1CC(CN1CCN(c3ccc(F)cc3)CC1)N2 (stereo unspecified)	.	.	.	.	.
CN(CC(=O)Nc1ccc(Br)cc1)S(=O)(=O)c1cccc2nsnc12	/	.	/	.	/
SMILES	D2 PAM-1	D2 ag-1	D2 antag	D2 PAM-2	D2 ag-2
C[C@@H]1CN([C@@H](C)CO)C(=O)c2cc(Br)cnc2O[C@H]1CN(C)C(=O)CN1CCOCC1	.	/	/	/	.
N#CC(C#N)=c1ccc2c(c1)N1C3=C(CCCC3)CC3CCCCC31N=2 (stereo unspecified)	71	.	.	.	.
CN(C(=O)COC(=O)C12CC3CC(CC(Cl)(C3)C1)C2)c1ccccc1	.	/	/	/	.
Cc1cccc(NC(=O)C2CCCN(C(=O)Nc3ccc(F)cc3)C2)c1 (stereo unspecified)	.	.	31	.	.
O=S(=O)(c1ccc2nc(-c3ccco3)c(-c3ccco3)nc2c1)N1CCOCC1	56.0	.	.	.	.
CCOc1ccc(CC(=O)Nc2c(C(=O)c3ccc(Cl)cc3)oc3ccccc23)cc1OCC	/	.	/	.	/
Cc1cc(C)nc(NNS(=O)(=O)c2ccc(Cl)cc2)n1	.	/	/	/	.
COc1ccc2[nH]c(=O)c(CN(C(=O)c3cccc(Cl)c3)c3cccc(C)c3)cc2c1	/	.	/	.	/
Cc1ccc(N2CCN(c3nc4ccccc4n4nnnc34)CC2)c(C)c1	/	.	/	.	/
COc1ccccc1CNC(=O)COC(=O)c1n[nH]c2ccccc12	.	.	.	.	.
Nc1c(C(=O)C2CC2)sc2nc(-c3cccs3)cc(C(F)(F)F)c12	.	36	.	.	.
CCc1ccc(N=c2c([N+](=O)[O-])nn(-c3ccccc3)n2O)cc1	90	.	.	.	.
CCOCCCNC(=O)c1ccc2c(c1)N(CC)C(=O)c1ccccc1S2=O (stereo unspecified)	.	.	.	.	.
Cc1cc(S(=O)(=O)C(CNC(=O)COc2ccc(Cl)cc2)c2cccs2)ccc1F (stereo unspecified)	/	.	/	.	/
Cc1cc2oc(C(=O)Nc3nonc3C)c(C)c2cc1Cl	.	.	.	34	.
COc1ccc2oc(=O)cc(CN3CCN(c4ccc(F)cc4)CC3)c2c1	/	/	/	.	/
CCn1c(SCC(=O)Nc2ccc(C(=O)OC)cc2)nc2cccnc21	.	.	.	35.3	.
COc1ccc([N+](=O)[O-])cc1NC(=O)Nc1ccccc1	.	.	37.0	.	.
COc1ccc(NC(=O)CCCN2C(=O)C3C4C=CC(C4)C3C2=O)c(OC)c1 (stereo unspecified)	.	.	35	.	.
Cn1c(=O)c2sccc2n2c(CCCC(=O)Nc3ccc(F)cc3F)nnc12	.	.	.	32	.
CCOc1cc(C(=O)Nc2ccc([N+](=O)[O-])cn2)cc(OCC)c1OCC	.	.	69.0	.	.
CCCCN(C)C(=O)c1ccc(S(=O)(=O)N2CCOCC2)cc1	.	.	32.6	.	.
C=CCNCCOCCSc1ccc(Cl)cc1	.	.	32	.	.
CCN(CC)S(=O)(=O)c1ccc(C(=O)OCn2nnc3ccccc3c2=O)cc1	.	.	.	75.4	.
FC(F)(F)c1ccc(Oc2ccccc2Cl)nc1	.	.	.	.	.
SMILES	D2 PAM-1	D2 ag-1	D2 antag	D2 PAM-2	D2 ag-2
O=C1N(Cc2cccc(C(F)(F)F)c2)c2ccccc2S(=O)(=O)N1c1cccc(Cl)c1	/	/	/	.	/
COC(=O)c1c(NC(=O)CN2C(=O)NC3(CCC(C)CC3)C2=O)sc2c1CCC2 (stereo unspecified)	.	.	.	.	.
S=C(NCCc1ccccc1)N1CCOCC1	.	.	.	.	.
CC1(C)CC(=O)CC2(C1)NCC(c1ccccc1)c1c2[nH]c2ccccc12 (stereo unspecified)	.	.	31.4	.	.
O=C(Nc1ccc(F)c(Cl)c1)Nc1c[nH]c(=O)[nH]c1=O	/	.	/	.	/
N#C/C(=C/c1ccncc1)c1nc2ccccc2s1	.	30	.	.	.
